In the supplement of paper PMC10849652:
Targets with a hit are over-represented here; the source holds about 8,800 in all. About 0.5% of all pairs of compound and target were hits. Values without a mark were called inactive.

Assays:
Assay in all cases: log2 fold change, soluble protein after heating vs DMSO (PISA); higher = thermal stabilisation; K562 lysate, 10 uM; active = over 0.2 and 3.5 SD of the protein, either way, in both replicates (recomputed)
[1] = compound: Cc1cn(-c2cc(NC(=O)c3ccc(C)c(Nc4nccc(-c5cccnc5)n4)c3)cc(C(F)(F)F)c2)cn1 [nilotinib]
Method in brief: (§1)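 Values give the log-two fold change in thermal stability against solvent controls, from duplicates. Crude K562 extract at 1 mg/mL protein, made by dounce homogenisation in PBS pH 7.4 with 1 mM MgCl2, was treated with 10 μM compound for 30 min. After 3 min heating across 48°C-58°C, aliquots were pooled, adjusted to 0.5% NP-40 at 4°C and centrifuged at 21,000xg for 90 min. The supernatant was measured by TMTpro 16plex LC-MS/MS with channel sums equalised.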

[2] = compound: Cc1nc(Nc2n[nH]c3c2CN(C(=O)N[C@H](CN(C)C)c2ccccc2)C3(C)C)c2sccc2n1
Method in brief: as §1

[3] = compound: Cc1nc(Nc2ncc(C(=O)Nc3c(C)cccc3Cl)s2)cc(N2CCN(CCO)CC2)n1 [dasatinib]
Method in brief: as §1

[4] = compound: Cc1ncc(-c2ccnc(Nc3ccc(S(C)(=O)=O)cc3)n2)n1C(C)C
Method in brief: as §1

[5] = compound: Cn1cc(-c2ccc3c(c2)CCN3C(=O)Cc2cccc(C(F)(F)F)c2)c2c(N)ncnc21
Method in brief: as §1

[6] = compound: Cn1cc(CNCC2CCN(c3ncc(C(=O)NO)cn3)CC2)c2ccccc21 [quisinostat]
Method in brief: as §1

[7] = compound: Cn1cncc1[C@@](N)(c1ccc(Cl)cc1)c1ccc2c(c1)c(-c1cccc(Cl)c1)cc(=O)n2C [tipifarnib]
Method in brief: as §1

[8] = compound: NC(=O)Nc1cc(-c2cccc(F)c2)sc1C(=O)N[C@H]1CCCNC1
Method in brief: as §1

[9] = compound: NC(=O)c1cnc(N[C@@H]2CCCC[C@@H]2N)nc1Nc1cccc(-n2nccn2)c1
Method in brief: as §1

[10] = compound: NC1(c2ccc(-c3nc4ccn5c(=O)[nH]nc5c4cc3-c3ccccc3)cc2)CCC1
Method in brief: as §1

[11] = compound: NCC(=O)Nc1ccc(-n2nc(C(F)(F)F)cc2-c2ccc3c(ccc4ccccc43)c2)cc1
Method in brief: as §1

[12] = compound: O=C(CCCCCCC(=O)Nc1ccccc1)NO [vorinostat]
Method in brief: as §1

[13] = compound: O=C(O)c1ccc2c(c1)nc(Nc1cccc(Cl)c1)c1ccncc12 [silmitasertib]
Method in brief: as §1

[14] = compound: O=C1NC(=O)C(c2cnc3ccccn23)=C1c1cn2c3c(cc(F)cc13)CN(C(=O)N1CCCCC1)CC2
Method in brief: as §1

[15] = compound: c1cn2cc(-c3ccc4cn[nH]c4c3)nc(Nc3ccc(N4CCOCC4)cc3)c2n1 [entospletinib]
Method in brief: as §1

Chain of UniProt Q9Y5Z9 (Q9Y5Z9 whole entry, looked up): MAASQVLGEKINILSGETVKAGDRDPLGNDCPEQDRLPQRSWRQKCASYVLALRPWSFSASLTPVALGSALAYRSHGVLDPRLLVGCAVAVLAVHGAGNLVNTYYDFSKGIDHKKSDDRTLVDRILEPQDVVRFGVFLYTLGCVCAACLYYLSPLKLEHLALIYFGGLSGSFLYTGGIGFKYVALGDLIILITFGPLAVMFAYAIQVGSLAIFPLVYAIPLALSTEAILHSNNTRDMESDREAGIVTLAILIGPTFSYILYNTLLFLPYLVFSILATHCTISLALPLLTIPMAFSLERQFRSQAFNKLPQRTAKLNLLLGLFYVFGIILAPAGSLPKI
Chain of UniProt Q15813 (Q15813 whole entry, looked up): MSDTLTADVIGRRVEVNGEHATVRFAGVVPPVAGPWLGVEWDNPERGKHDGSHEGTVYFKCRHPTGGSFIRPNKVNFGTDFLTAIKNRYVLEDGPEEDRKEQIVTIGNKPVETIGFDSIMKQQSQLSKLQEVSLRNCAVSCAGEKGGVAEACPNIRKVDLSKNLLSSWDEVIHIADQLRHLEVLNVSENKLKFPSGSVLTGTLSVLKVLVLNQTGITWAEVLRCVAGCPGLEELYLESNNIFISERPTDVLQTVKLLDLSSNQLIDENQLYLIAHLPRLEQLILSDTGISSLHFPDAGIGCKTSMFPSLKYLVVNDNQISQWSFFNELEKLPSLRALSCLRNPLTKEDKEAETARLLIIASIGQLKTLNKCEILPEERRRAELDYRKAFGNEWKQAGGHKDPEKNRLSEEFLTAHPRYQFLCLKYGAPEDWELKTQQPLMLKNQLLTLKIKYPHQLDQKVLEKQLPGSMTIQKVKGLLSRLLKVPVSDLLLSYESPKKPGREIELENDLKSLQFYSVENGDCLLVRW
Chain of UniProt Q0IIM8 (Q0IIM8 whole entry, looked up): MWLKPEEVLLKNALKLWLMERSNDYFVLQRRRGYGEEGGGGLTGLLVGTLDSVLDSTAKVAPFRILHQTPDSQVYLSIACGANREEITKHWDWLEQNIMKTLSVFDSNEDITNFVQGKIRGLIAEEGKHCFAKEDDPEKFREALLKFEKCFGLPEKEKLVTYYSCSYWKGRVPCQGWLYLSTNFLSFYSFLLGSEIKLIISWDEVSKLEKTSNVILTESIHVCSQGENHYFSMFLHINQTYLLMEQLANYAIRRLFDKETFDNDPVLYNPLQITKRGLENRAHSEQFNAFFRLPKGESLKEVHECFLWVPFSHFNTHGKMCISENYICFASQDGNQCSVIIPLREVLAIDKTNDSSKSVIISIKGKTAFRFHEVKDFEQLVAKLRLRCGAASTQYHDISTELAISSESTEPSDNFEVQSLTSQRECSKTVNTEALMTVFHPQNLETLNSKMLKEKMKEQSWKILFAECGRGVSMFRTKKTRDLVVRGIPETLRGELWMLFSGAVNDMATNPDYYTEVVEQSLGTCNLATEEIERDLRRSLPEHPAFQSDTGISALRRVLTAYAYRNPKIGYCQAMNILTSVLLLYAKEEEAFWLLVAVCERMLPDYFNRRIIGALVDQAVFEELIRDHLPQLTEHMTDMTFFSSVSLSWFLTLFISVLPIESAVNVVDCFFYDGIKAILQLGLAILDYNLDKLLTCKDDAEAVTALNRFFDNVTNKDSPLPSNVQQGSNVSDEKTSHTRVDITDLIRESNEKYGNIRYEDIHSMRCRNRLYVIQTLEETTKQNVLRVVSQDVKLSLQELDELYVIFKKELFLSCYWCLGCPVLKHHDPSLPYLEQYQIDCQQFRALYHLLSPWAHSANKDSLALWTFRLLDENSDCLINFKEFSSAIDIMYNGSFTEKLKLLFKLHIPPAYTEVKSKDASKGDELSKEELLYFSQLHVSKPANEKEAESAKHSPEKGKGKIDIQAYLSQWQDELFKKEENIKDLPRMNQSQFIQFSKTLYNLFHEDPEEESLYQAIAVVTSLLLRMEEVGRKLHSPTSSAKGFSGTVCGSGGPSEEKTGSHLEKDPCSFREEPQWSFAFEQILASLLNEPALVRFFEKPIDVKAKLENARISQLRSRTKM
Chain of UniProt O43615 (O43615 whole entry, looked up): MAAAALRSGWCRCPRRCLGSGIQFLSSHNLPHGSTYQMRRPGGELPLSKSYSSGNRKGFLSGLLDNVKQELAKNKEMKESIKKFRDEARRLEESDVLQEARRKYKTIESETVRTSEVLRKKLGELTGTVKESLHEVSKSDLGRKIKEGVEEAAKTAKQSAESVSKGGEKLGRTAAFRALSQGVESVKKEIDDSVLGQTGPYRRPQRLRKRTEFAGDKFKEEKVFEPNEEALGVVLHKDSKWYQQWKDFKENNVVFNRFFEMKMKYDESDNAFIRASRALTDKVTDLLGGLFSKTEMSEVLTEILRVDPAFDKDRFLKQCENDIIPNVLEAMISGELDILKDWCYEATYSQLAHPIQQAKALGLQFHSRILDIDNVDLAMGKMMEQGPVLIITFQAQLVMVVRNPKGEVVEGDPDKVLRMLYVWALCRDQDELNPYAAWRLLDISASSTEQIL
Chain of UniProt Q96CW5 (Q96CW5 whole entry, looked up): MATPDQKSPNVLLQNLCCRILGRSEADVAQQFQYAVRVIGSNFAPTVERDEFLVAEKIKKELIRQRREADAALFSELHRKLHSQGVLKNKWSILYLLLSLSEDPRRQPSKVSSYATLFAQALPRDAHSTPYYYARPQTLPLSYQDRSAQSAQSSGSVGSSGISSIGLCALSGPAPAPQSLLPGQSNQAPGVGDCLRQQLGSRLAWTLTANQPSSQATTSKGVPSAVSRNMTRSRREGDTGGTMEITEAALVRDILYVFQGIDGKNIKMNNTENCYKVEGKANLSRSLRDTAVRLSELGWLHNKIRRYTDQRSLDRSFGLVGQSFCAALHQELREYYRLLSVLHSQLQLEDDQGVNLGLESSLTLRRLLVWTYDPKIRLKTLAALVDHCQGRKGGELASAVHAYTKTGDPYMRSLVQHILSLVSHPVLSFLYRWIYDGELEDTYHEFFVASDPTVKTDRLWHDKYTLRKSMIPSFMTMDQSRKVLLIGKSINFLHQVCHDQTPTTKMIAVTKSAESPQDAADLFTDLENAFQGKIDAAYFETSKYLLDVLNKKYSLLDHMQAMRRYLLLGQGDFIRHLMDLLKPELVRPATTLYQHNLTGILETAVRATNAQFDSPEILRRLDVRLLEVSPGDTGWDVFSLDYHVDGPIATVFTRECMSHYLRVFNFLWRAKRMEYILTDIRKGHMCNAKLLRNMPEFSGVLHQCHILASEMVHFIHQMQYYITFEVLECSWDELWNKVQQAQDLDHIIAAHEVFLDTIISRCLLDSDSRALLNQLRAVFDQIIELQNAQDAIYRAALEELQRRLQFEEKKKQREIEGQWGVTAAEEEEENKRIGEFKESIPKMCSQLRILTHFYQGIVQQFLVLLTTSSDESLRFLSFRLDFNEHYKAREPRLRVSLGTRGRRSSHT
Chain of UniProt Q13595 (Q13595 whole entry, looked up): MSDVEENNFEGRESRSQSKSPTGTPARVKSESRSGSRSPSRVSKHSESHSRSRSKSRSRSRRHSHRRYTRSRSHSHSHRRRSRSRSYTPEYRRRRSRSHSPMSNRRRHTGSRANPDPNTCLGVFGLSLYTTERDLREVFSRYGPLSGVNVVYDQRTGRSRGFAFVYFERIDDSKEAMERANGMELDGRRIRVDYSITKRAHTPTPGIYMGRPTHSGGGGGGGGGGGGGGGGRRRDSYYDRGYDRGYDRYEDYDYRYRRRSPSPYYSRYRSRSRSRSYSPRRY
Chain of UniProt Q96DX7 (Q96DX7 whole entry, looked up): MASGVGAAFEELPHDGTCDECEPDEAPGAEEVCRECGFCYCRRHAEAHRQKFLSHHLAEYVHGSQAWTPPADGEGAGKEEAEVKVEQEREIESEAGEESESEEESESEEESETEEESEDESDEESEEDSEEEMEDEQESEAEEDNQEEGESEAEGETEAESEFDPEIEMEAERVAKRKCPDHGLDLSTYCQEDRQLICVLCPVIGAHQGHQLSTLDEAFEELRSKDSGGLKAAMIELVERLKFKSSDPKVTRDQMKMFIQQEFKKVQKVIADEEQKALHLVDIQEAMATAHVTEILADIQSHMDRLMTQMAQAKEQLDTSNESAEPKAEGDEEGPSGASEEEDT
Chain of UniProt A6NFQ2 (A6NFQ2 whole entry, looked up): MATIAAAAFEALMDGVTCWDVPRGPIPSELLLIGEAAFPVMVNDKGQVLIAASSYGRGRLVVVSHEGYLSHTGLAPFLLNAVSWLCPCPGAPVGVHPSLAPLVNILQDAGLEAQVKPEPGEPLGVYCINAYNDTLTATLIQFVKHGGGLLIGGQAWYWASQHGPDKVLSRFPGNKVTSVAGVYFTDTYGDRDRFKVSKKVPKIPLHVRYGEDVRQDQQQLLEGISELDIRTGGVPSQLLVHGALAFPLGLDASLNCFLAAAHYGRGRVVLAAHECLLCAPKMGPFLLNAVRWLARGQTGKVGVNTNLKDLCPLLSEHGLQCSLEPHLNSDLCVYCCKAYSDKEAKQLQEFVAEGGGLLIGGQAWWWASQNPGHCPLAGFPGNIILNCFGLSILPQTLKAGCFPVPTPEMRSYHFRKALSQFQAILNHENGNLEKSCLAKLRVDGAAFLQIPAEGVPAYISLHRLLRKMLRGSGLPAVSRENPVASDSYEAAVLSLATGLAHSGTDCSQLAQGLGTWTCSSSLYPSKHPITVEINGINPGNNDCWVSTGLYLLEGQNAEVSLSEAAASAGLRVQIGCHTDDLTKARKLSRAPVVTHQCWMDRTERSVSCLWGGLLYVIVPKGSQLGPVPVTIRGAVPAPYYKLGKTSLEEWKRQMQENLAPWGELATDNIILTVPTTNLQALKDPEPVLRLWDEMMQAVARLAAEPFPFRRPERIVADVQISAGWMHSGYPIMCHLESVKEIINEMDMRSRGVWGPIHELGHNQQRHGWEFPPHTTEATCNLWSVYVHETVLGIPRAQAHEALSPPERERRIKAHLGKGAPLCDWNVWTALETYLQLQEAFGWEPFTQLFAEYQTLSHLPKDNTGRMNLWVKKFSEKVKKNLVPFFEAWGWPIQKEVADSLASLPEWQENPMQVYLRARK
Chain of UniProt P61960 (P61960 whole entry, looked up): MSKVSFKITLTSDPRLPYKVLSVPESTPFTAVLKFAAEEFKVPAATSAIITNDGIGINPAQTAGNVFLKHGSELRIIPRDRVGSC

| Target | log2 fold change [1] | log2 fold change [2] | log2 fold change [3] | log2 fold change [4] | log2 fold change [5] | log2 fold change [6] | log2 fold change [7] | log2 fold change [8] | log2 fold change [9] | log2 fold change [10] | log2 fold change [11] | log2 fold change [12] | log2 fold change [13] | log2 fold change [14] | log2 fold change [15] |
| --- | --- | --- | --- | --- | --- | --- | --- | --- | --- | --- | --- | --- | --- | --- | --- |
| TUT4 (UniProt Q5TAX3) | -0.06 | 0.02 | -0.097 | 0.001 | -0.001 | -0.054 | -0.045 | 0.055 | 0.048 | -0.002 | 0.072 | -0.398 (active) | 0.018 | -0.048 | -0.029 |
| UBR3 isoform 4 (UniProt Q6ZT12) | 0.003 | -0.033 | -0.026 | -0.005 | 0.014 | -0.069 | -0.009 | 0.036 | -0.032 | -0.039 | -0.011 | -0.43 (active) | 0.023 | -0.005 | -0.003 |
| TTF2 (UniProt Q9UNY4) | -0.008 | -0.062 | -0.012 | -0.023 | 0.018 | -0.042 | 0.004 | 0.02 | 0.019 | -0.067 | 0.02 | -0.317 (active) | 0.008 | -0.032 | -0.074 |
| TUBGCP3 (UniProt Q96CW5) | -0.031 | 0.029 | -0.038 | 0.043 | 0.038 | -0.083 | -0.023 | 0.009 | 0.002 | 0.012 | -0.014 | -0.459 (active) | -0.014 | 0.019 | -0.003 |
| TESC (UniProt Q96BS2) | 0.031 | -0.025 | 0.053 | 0.05 | 0.02 | 0.012 | 0.012 | -0.036 | -0.035 | 0.049 | -0.036 | 0.058 | 0.103 | -0.014 | -0.111 |
| TRIM44 (UniProt Q96DX7) | -0.016 | 0.001 | 0.073 | -0.036 | -0.008 | 0.035 | 0.006 | 0.023 | -0.011 | 0.044 | 0.024 | -0.031 | 0.062 | -0.015 | -0.051 |
| TRA2A (UniProt Q13595) | 0.098 | -0.041 | -0.08 | -0.124 | 0.077 | -0.213 | -0.114 | -0.206 | 0 | -0.062 | 0.009 | 0.568 (active) | -0.151 | 0.005 | -0.102 |
| TGOLN2 isoform 7 (UniProt O43493) | -0.059 | -0.004 | 0.023 | 0.021 | 0.033 | -0.029 | -0.087 | 0.014 | 0.019 | 0.008 | -0.02 | 0.089 | 0.055 | -0.047 | -0.019 |
| TBC1D8B (UniProt Q0IIM8) | 0.021 | -0.035 | 0.01 | 0.015 | -0.042 | -0.061 | 0.036 | 0.034 | -0.042 | -0.034 | 0.036 | 0.147 | -0.037 | 0.011 | 0.131 |
| TCF12 isoform 3 (UniProt Q99081) | -0.031 | 0.016 | 0 | 0.052 | -0.022 | 0.02 | -0.022 | -0.011 | -0.032 | -0.043 | -0.016 | -0.263 (active) | -0.024 | -0.004 | 0.006 |
| TUBB2A (UniProt Q13885) | -0.005 | -0.002 | -0.049 | -0.02 | -0.001 | -0.035 | 0.009 | 0.043 | 0.003 | 0.007 | 0.034 | -0.759 (active) | 0.016 | -0.004 | -0.012 |
| TTC27 (UniProt Q6P3X3) | -0.018 | 0.027 | -0.009 | -0.031 | 0.01 | -0.047 | -0.03 | 0.057 | -0.028 | -0.023 | -0.027 | -0.403 (active) | 0.053 | -0.06 | -0.002 |
| UBAP2L isoform 5 (UniProt Q14157) | -0.141 | 0.015 | -0.035 | 0.055 | -0.058 | 0.024 | -0.106 | 0.048 | 0.01 | 0.02 | 0.013 | 0.126 | -0.037 | -0.018 | -0.042 |
| TBCE (UniProt Q15813) | -0.001 | -0.008 | -0.012 | -0.01 | 0.049 | -0.025 | -0.005 | 0.033 | 0.015 | -0.041 | -0.029 | -0.27 (active) | 0.018 | -0.025 | 0.021 |
| TMPO (UniProt P42167) | -0.033 | -0.003 | 0.008 | -0.042 | -0.016 | 0.061 | -0.034 | 0.009 | -0.011 | 0.007 | 0.021 | 0.104 | 0.012 | -0.032 | -0.031 |
| TCAF2 (UniProt A6NFQ2) | 0.051 | 0.004 | 0.001 | 0.05 | 0.042 | -0.061 | -0.037 | 0.047 | 0.041 | -0.011 | 0.019 | -0.27 (active) | 0 | 0 | -0.01 |
| TLK2 isoform 2 (UniProt Q86UE8) | -0.008 | 0.243 | -0.004 | 0.162 | 0.007 | -0.099 | 0.005 | 0.073 | 0.048 | -0.035 | 0.019 | -0.24 | 0.057 | 0.118 | -0.135 |
| UBIAD1 (UniProt Q9Y5Z9) | 0.14 | -0.014 | 0.117 | 0.125 | -0.014 | 0.096 | 0.04 | -0.019 | -0.034 | -0.027 | -0.061 | 0.042 | 0.04 | 0.032 | 0.058 |
| TIMM44 (UniProt O43615) | 0.082 | -0.011 | -0.087 | 0.023 | -0.028 | 0.003 | -0.108 | -0.058 | 0 | -0.031 | 0.045 | 0.245 (active) | 0.015 | 0.029 | -0.026 |
| TMEM87A (UniProt Q8NBN3) | -0.009 | 0.055 | -0.007 | 0.027 | 0.03 | -0.021 | 0.024 | 0.003 | 0.03 | 0.017 | 0.001 | 0.074 | 0.007 | -0.013 | 0.029 |
| UFM1 (UniProt P61960) | 0.042 | 0 | -0.037 | 0.107 | -0.032 | 0.321 | 0.088 | -0.116 | -0.063 | 0.043 | -0.247 | 0.036 | -0.074 | -0.109 | -0.011 |
